# CHX counter: counter-screen for Shiga toxin inhibitors: cycloheximide protein synthesis inhibition; actives 12% (n = 300,000); AID 2314; max response, %; cell reporter, cycloheximide protein synthesis inhibition counterscreen; in the data active = max response mostly above about 13%, no sharp cut-off; inactive = mostly below about 14%; note: read at 38.3 µM for the half of the compounds with a filed dose; 0% is about no effect
# Pf growth 48h: inhibits P. falciparum growth in the first generation, 48 h | P. falciparum luciferase growth in erythrocytes, 48 h | Potency, µM (titrated, usually from 28.7 µM), inactives show at the top dose activity change, negative = inhibition, actives largely listed as inhibitors | actives 5.9% (n = 310,000) | AID 504832; note: potency is the fitted concentration of half-maximal effect; % is set by controls: 0 for no effect and ±100 for the full control effect
#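 Here the parasites carry a stable luciferase gene and grow inside erythrocytes in Albumax-based RPMI medium with compound for one erythrocytic cycle. Activity is scored as loss of luminescent signal.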
# Shiga toxin inh: inhibitors of Shiga toxin in Vero cells; Vero cells, Shiga toxin protein synthesis inhibition reporter; inhibition, % at 38.7 µM; actives 9.2% (n = 290,000); AID 2315; in the data active = inhibition mostly above about 28%, no sharp cut-off; inactive = mostly below about 43%; note: 0% is about no effect
# Pf growth 96h: P. falciparum growth inhibition at 96 hour, primary screen for plastid delayed-death inhibitors. actives 6.9% (n = 320,000). P. falciparum luciferase reporter growth, 96 h. Potency, µM (series often up to 28.7 µM), without a hit: at the top dose activity change, negative = inhibition, actives largely listed as inhibitors; note: potency is the fitted concentration of half-maximal effect; % is set by controls: 0 for no effect and ±100 for the full control effect
#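 Erythrocytes infected with luciferase-expressing P. falciparum were dispensed at 2% hematocrit and 0.05% parasitemia (final), then incubated with compounds 96 hours at 37 C in 5% CO2. Luminescence after detection reagent addition reported growth.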
# * marks the source's active call; other numbers are inactive results; i = inactive; ? = inconclusive; . = no result shown; + = active, no number; [ ] = dose if it differs, or a comment. This is a sample that favours compounds with a hit; in the whole collection about 21% have one here. Unless noted, calls come from the whole dose curve; as a rule, active = well fitted inhibition curve with a large enough effect; inconclusive = small, poorly fitted or top-dose-only effect, or another doubt; inactive = no such curve, though single readings can be large or run the other way.
SMILES,CHX counter,Pf growth 48h,Shiga toxin inh,Pf growth 96h
Oc1ccccc1OCCOc1ccccc1OCCOc1ccccc1O,9.8*,?,41.4,?
CC1=NN(c2ccc(C(=O)O)cc2)C(=O)CC1,29.0*,40.8%,44.4*,2.5%
Cc1cccc(-n2c(C)cc(/C=N\NC(=O)c3ccco3)c2C)c1,35.3*,8.28µM*,96.5*,13.1%
O=C(O)c1cc(N/N=C/c2ccc3c(c2)OCO3)ccc1Cl,80.1*,i,+,438.9%
COc1ccc(NC(=O)c2cc(C)no2)cc1OC,-3.7,-4.4%,-5.6,?
COc1cccc(N/C(=N/C(=S)Nc2ccc(C)cc2C)Nc2nc(C)cc(C)n2)c1,2.8,4.15µM*,8.3,3.29µM*
COc1ccc(N2Cc3ccccc3/C2=N\C(=O)Nc2ccccc2)cc1,22.7*,7.8%,57.2,9.2%
O=C(Nc1cccc([N+](=O)[O-])c1)c1cc2ccccc2cc1O,48.7*,5.22µM*,108.5*,1.85µM*
CCOc1ccc(-c2c(C(=O)N/N=C/c3ccsc3)nnn2-c2nonc2N)cc1,-1.4,15.3%,-18.0,2.3%
COc1ccc(-c2nonc2NC(=O)c2oc3ccccc3c2C)cc1OC,1.2,?,-6.0,10.4µM*
Cc1cccc(C(=O)NC(=S)Nc2cccc3nc(C)ccc23)c1,-3.7,?,-7.2,6.0%
CCOC(=O)c1ccc(NC(=O)c2nc[nH]c2C(=O)N2CCN(C(=O)OC(C)(C)C)CC2)cc1,0.7,13.1µM*,-0.9,?
O=C(O)CCC(=O)Nc1ccccc1C(=O)NC1CCCCC1,10.5,7.0%,56.2,6.4%
Cc1ccc(C(=O)N/N=c2\sc3ccccc3n2C)cc1,19.6*,22.0%,-6.1,-14.1%
O=C(O)c1cccc(N/N=C/c2ccc(-c3ccccc3)cc2)c1,66.8*,i,190.7*,331.5%
Cc1cc(C)cc(OCC(=O)OCC(=O)N(CC(C)C)c2c(N)n(Cc3ccccc3)c(=O)[nH]c2=O)c1,.,3.5%,.,16.7%
Cc1c(O)ccc2cc(S(=O)(=O)c3ccccc3)c(=O)oc12,-0.4,6.7%[0.00184 µM],-1.0,11.7µM*
CN(C)/C=C1\Cc2ccccc2C1=O,45.7*,19.2%,112.9*,7.0%
CCC(=O)Nc1ccc(NC(=O)c2cccc3c(Br)cccc23)cc1,2.1,16.2%,-12.1,6.57µM*
Cc1nn(-c2ccccc2)nc1C(=O)NNC(=O)c1ccc(C(F)(F)F)cc1,6.3,5.8%,-1.4,24.5%
S=C(c1ccc(-c2ccc(Cl)cc2)o1)N1CCCCC1,39.1*,-15.0%,95.5*,117.0%
CCCCCSc1cc(OC)c(CCN(C)C)cc1OC,19.5*,?,4.0,11.7µM*
CCOc1ccc(NC(=S)NC(=O)/C=C/c2ccco2)cc1,13.2*,-22.0%,.,11.7µM*
CCCCN(CC)C(=O)Cc1ccc(Br)cc1,0.7,-3.9%,-11.6,-21.4%
O=C(CN1CCN(C(=O)c2ccco2)CC1)Nc1ccc(Cl)c(S(=O)(=O)N2CCOCC2)c1,-3.7,11.7µM*,-22.8,-82.8%
SMILES,CHX counter,Pf growth 48h,Shiga toxin inh,Pf growth 96h
Cc1ccc(C)n1-c1ccc(-n2cnnn2)cc1,-4.3,?,-4.1,?
C=C1CCN(C(C(=O)NCc2ccc(Cl)c(Cl)c2)C(C)C)S(=O)(=O)c2ccccc21 (stereo not drawn),-0.7,.,1.0,.
C=CCNC(=O)c1ccccc1NC(=O)C1CC(=O)N(C(C)C)C1 (stereo not drawn),-1.2,15.7%,.,-1.6%
Cc1cc(NC(=O)CSc2nnc(-c3ccc(O)cc3)o2)no1,+,6.57µM*,52.2*,?
Clc1ccc(COn2c(-c3ccc(Cl)cc3)nc3ccccc32)cc1,-1.4,?,-5.0,?
COC(=O)C1CCN(C(=O)[C@H](C)NC(=O)C2CC(=O)N(c3ccc(F)cc3)C2)CC1 (stereo partly drawn),2.4,-10.5%,1.7,-20.7%
c1cc(Nc2cccc3nccnc23)c2nccnc2c1,-1.5,-10.8%,-9.1,10.4%
Cc1ccc(C)c(N2CCN(c3ccc4cc(S(=O)(=O)N5CCCCC5)ccc4n3)CC2)c1,10.5,0.7%,-5.0,9.28µM*
Cc1ccccc1NC(=O)NC1(C(=O)NCC2CCCO2)CCCCC1 (stereo not drawn),-1.3,11.4%,10.5,10.6%
COc1ccc(COC(=O)N/N=C/c2cccs2)cc1,24.7*,24.9%,49.1*,0.0%
CCOC(=O)Cc1ccc(NC(=O)c2cccc([N+](=O)[O-])c2)cc1,21.5*,10.3%,61.6*,8.8%
O=C1CCN(CCc2ccccc2)CCN1[C@H](COc1ccccc1)Cc1ccccc1,-2.1,?,3.8,3.29µM*
Cn1/c(=N/N=C/c2ccc(Cl)c([N+](=O)[O-])c2)sc2ccccc21,8.6,81.3%,-5.2,37.3%
O=C(C1=C[C@@H](c2csc3ccccc23)C[C@@H](OCc2ccc(CO)cc2)O1)N1CCN(Cc2ccc3c(c2)OCO3)CC1,-1.7,?,1.7,5.22µM*
Cc1cc(N/N=C/c2ccc(F)cc2)nc(NCc2ccccc2)n1,22.4*,0.415µM*,45.8*,?
COc1ccc(Br)c(C(=O)N(C)CC(=O)Nc2ccc(N3CCOCC3)cc2)c1,.,7.8%,.,15.4%
CCOC(=O)C1CCN(S(=O)(=O)c2cc(C(=O)N3CCCCC3)ccc2OC)CC1,-2.2,?,-24.4,-26.8%
O=C(Nc1cc(C(F)(F)F)ccc1N1CCOCC1)c1ccc2ccccc2n1,23.4*,84.2%,76.1,?
COc1cccc(N2CCN(C(=O)c3cc(C)oc3C)CC2)c1,.,3.9%,.,3.4%
Cc1ccc(-n2c(=O)c3ccccc3n(CC(=O)C(C)(C)C)c2=O)cc1,-2.5,2.2%,26.5,?
CC(=O)N1c2ccc(S(=O)(=O)N(C)CC(=O)NC3CCCCC3C)cc2CC1C (stereo not drawn),6.4,?,-10.2,0.2%
COc1cc(NC(=O)c2cccc(Br)c2)nc(OC)n1,40.4*,186.7%,71.0*,2.94µM*
CC(C)(C)CN1CCN(Cc2cccnc2)CC1CCO (stereo not drawn),-1.4,-13.4%,.,10.4µM*
CCc1cc[n+](-c2nc3ccccc3nc2[N-]S(=O)(=O)c2ccc(Br)s2)cc1,13.0*,-5.4%,43.9,?
O=C(CCNC(=O)c1ccccc1Cl)Nc1ccc2c(c1)OCO2,8.6,20.0%,11.5,.
SMILES,CHX counter,Pf growth 48h,Shiga toxin inh,Pf growth 96h
CN(c1ccc(OCC(=O)NCc2cccnc2)cc1)S(=O)(=O)c1ccc(Cl)cc1,-1.4,-40.2%,-14.1,-3.5%
O=C(NCCO)c1ccc(Cl)c(Cl)c1,-6.0,13.9%,-23.9,14.7µM*
Cc1ccccc1CNC(=O)Cc1cccs1,43.7*,187.1%,49.6*,3.9%
Cc1cc(NC(=O)c2ccc3c(c2)OCO3)ccc1NC(=O)c1ccco1,14.1*,83.7%,48.2,-1.6%
O=C(CNC(=O)COc1ccccc1)NCc1cccnc1,-5.2,28.3%,12.1,23.4%
COc1ccc(OC)c2nc(-c3ccc4c(c3)OCO4)ccc12,61.7*,.,104.8*,421.8%
CNC(=O)c1c[nH]c2ccc(S(=O)(=O)Nc3cccc(Cl)c3C)cc2c1=O,.,1.3%,.,?
